High-throughput results: PubChem, ICCB-Longwood Screening Facility, Harvard Medical School
AID504770 – growth inhibitors of E. coli YBA685 in a screen for V. cholerae RctB (chromosome II replication) inhibitors. AID 504770. E. coli YBA685 rctB-dependent plasmid, OD600 growth, 3 h; active compounds read low. 130,000 compounds, 0.27% hits. z-score (test concentration not listed); in the data active = z-score below about -2, passing the limit was not always enough
Mtb MbtI inh – blocks the Mycobacterium tuberculosis siderophore enzyme MbtI. inhibition, % (no concentration beside the values). AID 493033. purified MbtI enzyme, fluorescence intensity read-out. 100,000 compounds, 0.89% hits. P9WFX0; in the data active = inhibition mostly above about 56%, no sharp cut-off; inactive = mostly below about 77%
PV pol inh – poliovirus RNA polymerase inhibition | P03300 | poliovirus polymerase elongation, fluorescence polarization; active compounds read low | % elongation, % (compound at 16.7 µg/mL) | 150,000 compounds, 0.66% hits; in the data active = % elongation below about 90%
Target sequence (P03300 1749-2209 limits assumed): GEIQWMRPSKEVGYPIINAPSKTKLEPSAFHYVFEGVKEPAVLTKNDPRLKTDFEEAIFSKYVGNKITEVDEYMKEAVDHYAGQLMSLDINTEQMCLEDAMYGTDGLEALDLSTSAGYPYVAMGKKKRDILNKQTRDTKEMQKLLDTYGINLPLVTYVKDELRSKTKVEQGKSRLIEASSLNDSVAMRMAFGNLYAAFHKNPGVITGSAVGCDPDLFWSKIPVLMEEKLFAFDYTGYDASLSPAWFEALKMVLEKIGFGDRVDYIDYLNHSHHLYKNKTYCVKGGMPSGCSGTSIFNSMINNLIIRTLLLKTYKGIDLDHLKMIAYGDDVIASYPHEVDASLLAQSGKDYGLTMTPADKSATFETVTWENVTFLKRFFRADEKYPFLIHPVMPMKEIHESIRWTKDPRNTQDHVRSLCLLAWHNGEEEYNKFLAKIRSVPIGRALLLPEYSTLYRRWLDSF
MenB inh – inhibitors of Mycobacterium tuberculosis MenB enzyme | 100,000 compounds, 0.43% hits | inhibition, % (test concentration not listed) | P9WNP5 | MenB enzyme assay, absorbance read-out; in the data active = inhibition above about 21%, passing the limit was not always enough
An asterisk follows results filed as active; . = no result given. Shown are actives, neighbours in structure and some others; about 1.5% of the full set was active somewhere.

SMILES	AID504770	Mtb MbtI inh	PV pol inh	MenB inh
CCO/C=C1/C(=O)N(Cc2ccc(OC)cc2)C(=O)c2ccccc21	1.1	-7.0	36.0*	24.1
CCC1=N/C(=C\c2ccc(C)cc2)C(=O)O1	-0.45	.	.	.
O=C(Nc1ccncc1)OC1CCCC1	-0.1	-7.7	103.0	-19.0
Nc1nc(CN2CCCCC2)cs1	-0.75	-11.8	101.0	38.5*
CCc1ccc(-n2c(=S)sc3c(=O)n(-c4ccccc4)c(SCC#N)nc32)cc1	1.35	-0.3	104.0	-37.6
CCCOc1ccc(C(=O)O)cc1	-0.15	-5.4	103.0	.
CS(=O)(=O)c1ncc(Cl)c(C(=O)Nc2cccc(Cl)c2)n1	-0.95	81.2*	102.0	10.2
Cc1ccc(S(=O)(=O)NC(=O)Nc2[nH]n(-c3ccccc3)c(=O)c2C2=NCCCCC2)cc1	0.6	32.5	100.0	-13.6
COCc1nnc(NC(=O)C2CCN(C(=O)c3ccco3)CC2)s1	0.7	92.3*	93.0	-2.1
O=C1Nc2ccccc2/C1=N\N1C(=O)/C(=C/c2ccccc2)N=C1c1ccccc1	-1.1	.	88.0*	-56.7
CCOc1ccc(C(=N/O)/C(C)=N/O)cc1	0.4	2.6	100.0	9.1
CCN(CC)CC1OCc2ccccc2CO1	0.45	-1.1	103.0	15.6
CCn1c(O)c(C=NCCn2c(C)nc3ccccc32)c(=O)n(CC)c1=S	-0.25	0.4	99.0	-41.6
O=S(=O)(/C=C/c1ccccc1)NNc1ccccc1	-1.2	21.4	99.0	3.5
COc1ccc(CCNC(=S)N2CCCC2)cc1OC	-0.95	-16.1	100.0	-24.5
Cc1cc(C(=O)OCC(=O)c2ccc3[nH]c(=O)[nH]c3c2)c2ccccc2n1	-0.25	-3.1	90.0*	-10.1
COCc1nc2ccccc2n1Cc1ccc(F)cc1	-0.4	.	.	.
COc1cccc(-c2nnc(SCC(=O)NC3CCCCC3)o2)c1	.	.	88.0*	.
CN1/C(=C\C(=O)C2CCCCC2)C(C)(C)c2ccccc21	-0.05	-14.2	103.0	-33.5
CCO/C=C1\C(=O)N(C)C(=O)c2ccccc21	-0.6	-9.5	10.0*	.
Cc1nc(C(=O)Oc2ccc(Cl)cc2)sc1C(=O)Oc1ccc(Cl)cc1	0	55.2	42.0*	-7.5
Cc1cc(C)cc(N(CC(=O)N=Nc2c(O)[nH]c3ccccc23)S(C)(=O)=O)c1	-0.55	-5.3	100.0	-6.4
CCOc1ccc(OCC)c(S(=O)(=O)n2cnc3cc(C)c(C)cc32)c1	-0.35	-17.0	100.0	-20.3
CC1=NN(c2ccccc2)C(=O)C1C(=O)O (centres undefined)	1.3	-2.8	102.0	-23.2
O=C(NC1CCCc2ccccc21)c1cc(S(=O)(=O)N2CCCCC2)c[nH]1 (centres undefined)	2	-6.4	101.0	-44.3
SMILES	AID504770	Mtb MbtI inh	PV pol inh	MenB inh
CSC1=NSC2=NC(=O)/C(=C\c3cccs3)C(=N)N12	-0.85	100.3*	99.0	-60.7
O=C(COC(=O)C1CCC(N2C(=O)C3C4C=CC(C4)C3C2=O)CC1)c1ccc(F)cc1 (centres undefined)	-0.75	-6.8	104.0	-63.8
O=C(O)CCCc1ccc(/C=N/O)s1	1.85	4.3	103.0	-35.7
N#Cc1c(N2CCCC2)nc(N)c2c(N)nc(N3CCCC3)cc12	-0.45	-41.2	74.0*	3.0
O=C(NCc1ccccc1)C1C2CCCCC21 (centres undefined)	0.7	.	107.0	-11.9
O=c1c2ccccc2n2c(-c3ccc(Cl)cc3)nnc2n1CCc1ccccc1	.	.	74.0*	.
N#CC1=C(SCc2ccccc2)SC(CO)NC1=O (centres undefined)	0.5	10.9	100.0	38.3*
COc1ccc([C@H]2NC(=O)C(=C=[N-])C(=O)[C@@H]2[n+]2ccccc2)cc1	0.45	.	37.0*	-16.0
O=S(=O)(NC1CCc2ccccc21)c1ccc(S(=O)(=O)N2CCCC2)cc1 (centres undefined)	1.4	-4.8	102.0	39.3*
CC(=O)Nc1nc(NC(C)=O)n(-c2ccccc2)n1	2.4	17.1	103.0	4.2
CC(C)c1nnc(NC(=O)C2CCN(C(=O)c3ccco3)CC2)s1	2.3	63.8	105.0	-58.1
CCc1noc(C)c1C(=O)NCc1ccc(C(=O)OC)cc1	-0.8	23.6	99.0	-21.7
CCOc1ccccc1NC(=O)NC1(C(=O)NCc2ccco2)CCCCC1	-0.05	-6.6	100.0	6.2
N#CSC(C#N)Cc1ccc(Cl)c(Cl)c1 (centres undefined)	-4.15*	89.1*	92.0	.
c1ccc(CNc2ccc(N3CCCCC3)nn2)cc1	-1	-0.1	102.0	2.8
COc1ccc(-n2nc3c(N4CCCC(C(=O)NCc5ccc(C)cc5)C4)nnc(C)c3c2C)cc1 (centres undefined)	.	.	89.0*	.
CC1(C)CC(=O)C=C(NCCc2ccccc2)C1	1.6	23.5	101.0	32.8*
CC(C)S(=O)(=O)C1=NSC2=NC(=O)/C(=C\c3ccco3)C(=N)N21	0	15.4	79.0*	-63.3
CC(=O)c1ccc(NC(=O)CSc2nnc(NC(=O)NC3CCCCC3)s2)cc1	.	.	109.0	.
Cc1cccc(NC(=O)Nc2cccc(C)c2)c1	2.6	-6.4	100.0	-14.2
CCCCS(=O)(=O)NCc1ccc(OC)c(OC)c1	1.85	17.4	102.0	-7.3
Cc1cccc(OCCCC(=O)O)c1	1.1	-1.5	101.0	.
CSc1ccccc1NC(=O)CN1CCN(C(C)=O)CC1	-1.7	10.8	102.0	-8.0
Cc1ccccc1C(=O)NN1C(=O)c2ccccc2C1=O	-0.3	-0.7	101.0	32.7*
COc1ccccc1N1CCN(C(=O)c2ccccc2C(F)(F)F)CC1	-0.35	-9.4	100.0	-5.2
SMILES	AID504770	Mtb MbtI inh	PV pol inh	MenB inh
O=C(O)c1cc(S(=O)(=O)N2CCCC2)ccc1O	-0.25	-48.4	99.0	2.6
C=CCN(CC=C)Cn1[nH]c(-c2cccs2)nc1=S	-0.1	95.7*	99.0	-3.2
Cc1cc(C(=O)NC2CCCC(C)C2C)n(-c2ccccc2)n1 (centres undefined)	-0.5	-18.6	101.0	-8.3
COc1ccc(-c2csc(NCCCN(C)C)n2)cc1	-0.35	16.7	105.0	-24.5
CCCCNC(=O)Sc1ccc2ccccc2c1	0.5	51.3	84.0*	-8.0
O=C(Nc1ccc(N2CCOCC2)cc1)C1=NCCN1	-0.55	-6.8	63.0*	-18.1
COC(=O)c1c(NC(=O)C2CCCC2)sc2c1CCCC2	2.55	.	82.0*	-15.9
S=c1[nH]nc(NC2CC2)s1	2.2	89.0*	102.0	-37.3
CCC(=O)Nc1nc2c(s1)CSc1ccccc1-2	-0.5	95.8*	100.0	-11.3
CCCNC(=O)C(C)n1nc(-c2ccccc2)c2cc(Cl)ccc21 (centres undefined)	0.85	.	.	.
CNC(=O)Nc1ccccc1NC1=C(C(=O)OC)CSC1	-2.2*	68.5	80.0	14.9
Cc1ccc(C)n1-c1n[nH]c(=S)s1	-1.75	54.8	99.0	-25.8
O=C(CSc1nncs1)c1cccs1	-2.85	0.6	102.0	-17.8
COC(=O)c1ccc2nc(NC(=O)CN3C(=O)CCC3=O)sc2c1	-0.25	.	75.0*	-4.6
COc1ccccc1CC(=O)Nc1cccc(C)n1	0.25	0.6	100.0	39.8*
CCCC(=O)N(c1cccc(Cl)c1)C1C=CS(=O)(=O)C1 (centres undefined)	0	-14.6	100.0	-9.2
C/C(=N\NC(=S)NC1CCCCC1)c1ccc(O)cc1	-0.1	90.3*	92.0	-5.5
CN(C)C(CNC(=O)c1ccccn1)c1ccco1 (centres undefined)	-0.2	39.3	101.0	-42.6
